# Several values for one entry are separate records, joined by “and”; a condition that tells them apart may be missing. Identical values can stand only once. Results filed as inconclusive are left out. A call without a number means that no potency is given here. Activity calls are given as the source filed them. Unless noted, the call rests on the fitted dose curve; in most records, active means well fitted curve in either direction with a large enough effect (not every such curve was filed as active); inconclusive means small, poorly fitted or top-dose-only effect, or another doubt; inactive means flat fitted curve, though single readings scatter.
# Legend:
# [1] = AP1 Signaling Pathway (AID 357);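 further: ME-180 reporter cells stimulated with EGF at its EC50 level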
# Method in brief: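 Read-out was the 460nm/530nm emission ratio (excitation 405nm) after CCF4 loading for 2.5 hours at room temperature. Cells carried an AP-1-driven beta-lactamase reporter, were stimulated with EC50 EGF plus compound for 5 hours, and AC50 values came from titrations.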
# [2] = biological target: Cytochrome P450 1A2 (Homo sapiens) (UniProt P05177); experiment: p450-cyp1a2 (AID 410; calls by dose curve; further: potency means the concentration at half of the fitted maximal effect)
# Method in brief: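 Inhibition was calculated relative to 57 uM furafylline (full inhibition). The reaction used human CYP1A2 at 20nM with Luciferin-ME at its Km, 100uM, driven by an NADPH-regenerating system for 60 min at room temperature.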
# [3] = NFAT Signaling Pathway (AID 444); conditions: Jurkat NFAT-bla M1, carbachol, beta-lactamase ratio, 5 h;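 further: carbachol stimulus at about its EC50 of 1 µM final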
# Method in brief: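 Jurkat cells with NFAT-driven β-lactamase reporter and co-expressed M1 receptor, stimulated with carbachol (final 1 uM, ~EC50), compound titration, 5 h at 37 °C. CCF4 loaded 1 h at RT; 460/530 nm ratio gave %activity and AC50.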
# [4] = biological target: Glucocorticoid receptor (Homo sapiens) (UniProt P04150); experiment: GR-GFP Redistribution (AID 450;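 active means compounds whose dose series gives a full or clear partial fitted curve of increased nuclear translocation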; further: potency means the concentration at half of the fitted maximal effect); conditions: U2OS GR-GFP nuclear translocation, laser cytometry, 2 h
# [5] = biological target: Glucocorticoid receptor (Homo sapiens) (UniProt P04150); experiment: GR-EFC Redistribution (AID 451; calls by dose curve; further: potency means the concentration at half of the fitted maximal effect); conditions: CHO-K1 GR-EFC translocation, beta-gal luminescence, 2 h
# Method in brief: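 CHO-K1 cells expressing nuclear EA and GR-ED fragments of b-gal; compounds titrated up to 46 uM final, 2 h at 37 C. GR nuclear translocation read as complemented b-gal luminescence after 1 h RT detection.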
# [6] = biological target: Mitogen-activated protein kinase 10 (Mus musculus) (UniProt Q61831); experiment: JNK3 AlphaScreen Assay (AID 530);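 further: kinase came from lysate of stimulated human HepG2 cells; signal reports phosphorylation of biotinylated GST-cJun 1-79 at Ser73 with 10 µM ATP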
# Method in brief: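 qHTS format: compounds tested as titrations against IL-1beta/TNF-alpha-activated HepG2 lysate JNK3 with biotin-GST-cJun substrate and 10 uM ATP at room temperature. Loss of anti-phospho-cJun AlphaScreen signal indicates inhibition.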
# [7] = biological target: 3',5'-cyclic-AMP phosphodiesterase 4B (Homo sapiens) (UniProt Q07343); experiment: qHTS Assay for Inhibitors of PDE-IV (AID 607; active means well fitted activation curve with a large enough effect in the main read-out, with a control signal flat, not every such curve was filed as active)
# Method in brief: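 Cell-based read-out of cAMP via a modified cyclic nucleotide-gated channel and membrane potential dye (535/590 nm) in HEK293 cells expressing PDE4 endogenously. Compounds tested up to 22.9 uM final; 100 uM RO 20-1724 reference.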
# [8] = qHTS Assay for Lipid Storage Modulators (AID 1519; calls by dose curve); conditions: Drosophila S3 cells, BODIPY lipid droplet/cell ratio, laser cytometry, cells loaded with oleic acid; for activity change, negative = inhibition: at 25.7 µM (top of the series)
# Method in brief: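 Cells seeded at 5,000 per well were treated with compounds over a concentration series and loaded with oleic acid (400 uM, as added). Lipid droplet fluorescence (488 nm excitation, 500-530 nm channel) was read by laser-scanning cytometry and normalized to 20 uM Triacsin C.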
# [9] = biological target: Ubiquitin carboxyl-terminal hydrolase 1 (Homo sapiens) (UniProt O94782); experiment: Inhibitors of USP1/UAF1: Pilot qHTS (AID 504865; active means well fitted curve in the direction sought with a large enough effect; an effect the other way counts as inactive or inconclusive;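 further: rhodamine fluorescence freed from ubiquitin-rhodamine substrate followed over time; top concentration of the series differs between compounds; nearly all actives have a fitted effect of over 35% in size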)
# Method in brief: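 1nM USP1/UAF1 + cpd, 15 min RT; start w/ Ub-Rho 150nM final; kinetic FL 480/540 nm, 6 reads q60 s. Buffer 50mM HEPES pH 7.8, 0.5mM EDTA, 1mM TCEP, 0.01% Tween-20, 0.1 mg/ml BSA.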
# [10] = Stat Signaling Pathway (AID 446);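 further: ME-180 cervical cancer cells given 40 pM IL-6 alongside compound; SIE-controlled beta-lactamase reporter measured as 460/530 nm FRET emission ratio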
# Method in brief: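 Reporter line: ME-180 cervical carcinoma, SIE-beta-lactamase. Treatment: compound with 40 pM IL-6, 5 hrs, 37 C, in low-serum OPTI-MEM with 10 mM HEPES pH 7.3. Detection: 460/530 nm fluorescence.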
# [11] = biological target: Luciferin 4-monooxygenase (Photinus pyralis) (UniProt P08659); experiment: Biochemical firefly luciferase enzyme assay for NPC (AID 624030; active means well fitted curve in the direction sought with a large enough effect; an effect the other way counts as inactive or inconclusive;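 further: purified P. pyralis luciferase at 10 nM with luciferin and ATP substrate; nearly all actives have a fitted effect of over 70% in size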)
# Method in brief: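 Purified P. pyralis luciferase at 10 nM in 50 mM Tris Acetate (final), luminescence read within 5 minutes of enzyme addition to compounds. Activity normalised to PTC124 versus DMSO; concentration-response curves classed by r2, magnitude and activity.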
# [12] = biological target: ATP-dependent 6-phosphofructokinase (Trypanosoma brucei brucei) (UniProt O15648); experiment: qHTS Assay to Find Inhibitors of T. brucei phosphofructokinase: hit validation (AID 492961; active means well fitted curve in the direction sought with a large enough effect; an effect the other way counts as inactive or inconclusive)
# Method in brief: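 Luminescence from ADP-Glo reports ADP generated as T. brucei PFK (1.25 nM) phosphorylates 0.5 mM fructose-6-phosphate using 0.1 mM ATP. Reactions ran 45 min at room temperature, pH 8.0.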
# [13] = qHTS profiling for inhibitors of Plasmodium falciparum proliferation (AID 504749; active means well fitted curve in the direction sought with a large enough effect; an effect the other way counts as inactive or inconclusive; further: nearly all actives have a fitted effect of over 60% in size); conditions: P. falciparum in erythrocytes, SYBR Green DNA, 72 h
# Method in brief: (§1)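 Readout was DNA-dye fluorescence from lysed cultures, ex 485/em 535 nm. Parasitized red cells had grown 72 h with compound; data scaled between 0.29 uM artemisinin and DMSO wells and corrected using vehicle-only plates.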
# C2A = experiment: as above; conditions: P. falciparum in erythrocytes, SYBR Green DNA, 72 h; series mostly up to 28.7 µM
# Method in brief: as §1
# CP217 = experiment: as above; conditions: P. falciparum in erythrocytes, SYBR Green DNA, 72 h; series mostly up to 28.7 µM
# Method in brief: as §1
# CP252 = experiment: as above; conditions: P. falciparum in erythrocytes, SYBR Green DNA, 72 h; series mostly up to 12.8 µM
# Method in brief: as §1
# CP256 = experiment: as above; conditions: P. falciparum in erythrocytes, SYBR Green DNA, 72 h; series mostly up to 28.7 µM
# Method in brief: as §1
# CP262 = experiment: as above; conditions: P. falciparum in erythrocytes, SYBR Green DNA, 72 h; series mostly up to 28.7 µM
# Method in brief: as §1
# [14] = measured here: cell count channel max response
# [15] = measured here: lipid channel max response
# Chain of Ubiquitin carboxyl-terminal hydrolase 1 (Homo sapiens) (O94782 whole entry, looked up): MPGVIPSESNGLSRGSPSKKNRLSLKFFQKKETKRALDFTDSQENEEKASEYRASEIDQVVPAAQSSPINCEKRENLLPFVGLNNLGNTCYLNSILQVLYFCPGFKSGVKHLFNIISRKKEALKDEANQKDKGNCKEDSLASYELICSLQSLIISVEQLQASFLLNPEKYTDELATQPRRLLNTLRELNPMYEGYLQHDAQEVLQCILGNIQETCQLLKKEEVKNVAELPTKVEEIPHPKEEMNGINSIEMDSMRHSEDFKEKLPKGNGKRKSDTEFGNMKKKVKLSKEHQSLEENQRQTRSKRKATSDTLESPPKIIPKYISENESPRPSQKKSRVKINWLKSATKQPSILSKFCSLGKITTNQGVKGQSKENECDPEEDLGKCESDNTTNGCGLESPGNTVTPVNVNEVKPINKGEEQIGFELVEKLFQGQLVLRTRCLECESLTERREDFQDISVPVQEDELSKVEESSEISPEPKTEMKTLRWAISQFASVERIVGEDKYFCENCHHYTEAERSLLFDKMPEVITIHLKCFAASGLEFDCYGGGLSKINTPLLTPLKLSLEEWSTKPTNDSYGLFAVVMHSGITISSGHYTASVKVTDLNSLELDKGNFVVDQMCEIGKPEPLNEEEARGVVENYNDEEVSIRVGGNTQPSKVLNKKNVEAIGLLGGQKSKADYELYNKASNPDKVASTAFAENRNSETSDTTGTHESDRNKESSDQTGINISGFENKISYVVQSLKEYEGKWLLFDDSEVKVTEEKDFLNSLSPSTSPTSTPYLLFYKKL
# Chain of Glucocorticoid receptor (Homo sapiens) (P04150 whole entry, looked up, the tested form may be a part): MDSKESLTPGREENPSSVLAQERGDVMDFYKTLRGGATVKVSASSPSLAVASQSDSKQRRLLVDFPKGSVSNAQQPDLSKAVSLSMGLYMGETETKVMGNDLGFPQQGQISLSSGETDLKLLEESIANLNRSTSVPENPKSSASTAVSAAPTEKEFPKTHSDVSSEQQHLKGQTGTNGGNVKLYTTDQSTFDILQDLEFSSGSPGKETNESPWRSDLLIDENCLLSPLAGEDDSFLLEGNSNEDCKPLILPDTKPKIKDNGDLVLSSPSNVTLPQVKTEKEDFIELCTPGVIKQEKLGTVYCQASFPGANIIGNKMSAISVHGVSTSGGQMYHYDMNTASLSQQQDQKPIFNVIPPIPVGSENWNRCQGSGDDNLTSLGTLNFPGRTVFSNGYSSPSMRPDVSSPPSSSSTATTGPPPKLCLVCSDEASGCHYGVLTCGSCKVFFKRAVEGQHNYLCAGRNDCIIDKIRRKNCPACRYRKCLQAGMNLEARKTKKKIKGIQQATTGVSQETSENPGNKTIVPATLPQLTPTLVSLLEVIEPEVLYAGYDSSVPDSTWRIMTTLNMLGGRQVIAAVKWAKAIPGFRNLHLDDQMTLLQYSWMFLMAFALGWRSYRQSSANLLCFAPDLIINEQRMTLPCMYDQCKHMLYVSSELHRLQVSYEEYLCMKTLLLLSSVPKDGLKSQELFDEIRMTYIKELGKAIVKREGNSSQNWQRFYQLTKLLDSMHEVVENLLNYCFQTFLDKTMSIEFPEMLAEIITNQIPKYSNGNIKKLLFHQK
# Chain of Luciferin 4-monooxygenase (Photinus pyralis) (P08659 whole entry, looked up): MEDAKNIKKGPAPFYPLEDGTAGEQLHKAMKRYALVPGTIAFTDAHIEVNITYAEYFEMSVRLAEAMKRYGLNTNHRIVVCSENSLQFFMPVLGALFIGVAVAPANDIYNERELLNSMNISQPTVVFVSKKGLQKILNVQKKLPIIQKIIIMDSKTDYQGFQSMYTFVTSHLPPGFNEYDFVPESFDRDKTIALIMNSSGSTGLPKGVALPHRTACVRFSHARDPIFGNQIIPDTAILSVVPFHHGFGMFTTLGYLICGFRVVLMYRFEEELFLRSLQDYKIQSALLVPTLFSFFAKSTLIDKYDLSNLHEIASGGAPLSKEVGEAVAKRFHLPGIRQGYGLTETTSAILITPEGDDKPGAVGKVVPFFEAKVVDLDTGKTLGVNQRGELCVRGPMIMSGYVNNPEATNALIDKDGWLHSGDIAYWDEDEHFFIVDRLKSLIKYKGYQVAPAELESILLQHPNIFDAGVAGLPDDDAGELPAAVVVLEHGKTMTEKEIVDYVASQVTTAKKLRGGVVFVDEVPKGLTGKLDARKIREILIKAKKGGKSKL
# Chain of Cytochrome P450 1A2 (Homo sapiens) (P05177 whole entry, looked up): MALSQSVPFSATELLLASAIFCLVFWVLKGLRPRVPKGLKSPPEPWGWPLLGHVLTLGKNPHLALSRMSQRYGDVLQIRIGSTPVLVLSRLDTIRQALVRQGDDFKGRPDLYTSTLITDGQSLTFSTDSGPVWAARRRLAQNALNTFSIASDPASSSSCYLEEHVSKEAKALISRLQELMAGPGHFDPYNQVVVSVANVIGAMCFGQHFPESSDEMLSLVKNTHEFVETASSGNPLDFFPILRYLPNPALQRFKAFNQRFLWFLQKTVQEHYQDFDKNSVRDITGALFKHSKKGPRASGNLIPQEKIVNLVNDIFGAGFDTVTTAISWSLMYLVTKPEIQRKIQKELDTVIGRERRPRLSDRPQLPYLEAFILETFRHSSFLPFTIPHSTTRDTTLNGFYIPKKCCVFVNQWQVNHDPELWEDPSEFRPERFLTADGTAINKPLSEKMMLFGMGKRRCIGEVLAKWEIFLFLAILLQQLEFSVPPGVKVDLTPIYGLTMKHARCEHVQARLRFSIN
# Chain of 3',5'-cyclic-AMP phosphodiesterase 4B (Homo sapiens) (Q07343 whole entry, looked up): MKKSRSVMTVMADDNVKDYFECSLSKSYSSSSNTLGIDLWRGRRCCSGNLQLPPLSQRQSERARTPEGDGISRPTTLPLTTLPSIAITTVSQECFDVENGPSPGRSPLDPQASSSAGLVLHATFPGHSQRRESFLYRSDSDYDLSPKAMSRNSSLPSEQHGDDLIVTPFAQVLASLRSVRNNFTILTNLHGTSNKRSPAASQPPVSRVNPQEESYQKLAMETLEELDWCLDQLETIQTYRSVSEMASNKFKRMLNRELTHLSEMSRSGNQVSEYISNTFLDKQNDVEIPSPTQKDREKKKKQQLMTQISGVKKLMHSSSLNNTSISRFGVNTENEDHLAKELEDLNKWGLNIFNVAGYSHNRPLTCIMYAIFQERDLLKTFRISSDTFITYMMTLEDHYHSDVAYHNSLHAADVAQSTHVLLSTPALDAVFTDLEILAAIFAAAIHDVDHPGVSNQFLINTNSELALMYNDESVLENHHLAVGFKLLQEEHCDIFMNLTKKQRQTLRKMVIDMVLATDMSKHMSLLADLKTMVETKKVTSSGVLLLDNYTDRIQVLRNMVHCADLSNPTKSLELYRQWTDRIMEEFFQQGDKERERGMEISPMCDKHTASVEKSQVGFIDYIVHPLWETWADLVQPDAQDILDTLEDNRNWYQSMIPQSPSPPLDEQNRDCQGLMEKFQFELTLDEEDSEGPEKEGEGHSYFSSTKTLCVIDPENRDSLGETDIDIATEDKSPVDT
# Chain of ATP-dependent 6-phosphofructokinase (Trypanosoma brucei brucei) (O15648 whole entry, looked up): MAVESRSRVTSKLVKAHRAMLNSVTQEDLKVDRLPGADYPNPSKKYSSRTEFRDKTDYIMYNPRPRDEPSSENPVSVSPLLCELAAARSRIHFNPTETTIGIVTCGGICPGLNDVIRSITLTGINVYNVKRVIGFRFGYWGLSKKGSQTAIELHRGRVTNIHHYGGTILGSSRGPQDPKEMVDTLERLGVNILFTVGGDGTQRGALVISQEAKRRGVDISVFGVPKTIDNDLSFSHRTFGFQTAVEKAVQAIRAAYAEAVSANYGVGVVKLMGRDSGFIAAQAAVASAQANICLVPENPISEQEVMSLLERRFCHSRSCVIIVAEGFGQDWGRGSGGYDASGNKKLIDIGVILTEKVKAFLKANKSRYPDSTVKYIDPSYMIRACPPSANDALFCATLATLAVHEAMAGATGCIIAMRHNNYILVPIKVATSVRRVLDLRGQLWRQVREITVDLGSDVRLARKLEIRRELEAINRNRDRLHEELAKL
structure (smiles),measurement,setting,value
CN1[C@@H]2CCC[C@H]1CC(=O)C2,outcome,[1],inactive
same,Potency,[2],inactive
same,"activity change, negative = inhibition",[3]; at 17.2 µM (top of the series),-4.22% (inactive)
same,Potency,[4],> 20.6 µM (inactive)
same,Potency,[5],> 20.6 µM (inactive)
same,outcome,[6],inactive
same,Potency,[7],inactive
same,"activity change, negative = inhibition",[8],-2.47% (inactive)
same,max response,[8]; [14],-0.588%
same,max response,[8]; [15],-3.94%
same,Potency,[9],inactive
CN1[C@@H](C[C@@H](O)c2ccccc2)CCC[C@@H]1C[C@H](O)c1ccccc1,outcome,[1],inactive
same,Potency,[2],5.01 µM (active)
same,outcome,[10],inactive
same,Potency,[4],> 20.6 µM (inactive)
same,Potency,[5],> 20.6 µM (inactive)
same,outcome,[6],inactive
same,Potency,[7],inactive
same,"activity change, negative = inhibition",[8],-1.73% (inactive)
same,max response,[8]; [14],3.31%
same,max response,[8]; [15],0.966%
same,Potency,[9],inactive
CC(=O)N[C@@H]1CCSC1=O,outcome,[1],inactive
same,Potency,[2],inactive
same,"activity change, negative = inhibition",[3]; at 17.2 µM (top of the series),-13% (inactive)
same,outcome,[10],inactive
same,Potency,[5],> 20.6 µM (inactive)
same,outcome,[6],inactive
same,Potency,[7],inactive
same,"activity change, negative = inhibition",[8],1.07% (inactive)
same,max response,[8]; [14],-9.82%
same,max response,[8]; [15],-4.81%
same,Potency,[11],inactive
CC(=O)OCC(=O)[C@@H]1CC[C@H]2[C@H]3CC[C@H]4C[C@@H](O)CC[C@]4(C)[C@@H]3C(=O)C[C@@]12C,outcome,[1],inactive
same,Potency,[2],inactive
same,outcome,[10],inactive
same,Potency,[4],> 20.6 µM (inactive)
same,Potency,[5],> 20.6 µM (inactive)
same,Potency,[7],inactive
same,"activity change, negative = inhibition",[8],-5.39% (inactive)
same,max response,[8]; [14],-23.1%
same,max response,[8]; [15],-26.2%
same,Potency,[12],inactive
same,Potency,[9],inactive
same,Potency,[11],inactive
same,"activity, negative = inhibition","[13]; at 12.8 µM (top of the series), parasite line A",5.9% (inactive)
same,"activity, negative = inhibition","[13]; at 12.8 µM (top of the series), parasite line B",17.2% (inactive)
same,Potency,C2A,inactive
same,Potency,CP217,inactive
same,Potency,CP252,inactive
same,Potency,CP256,inactive
same,Potency,CP262,inactive
C#CCN(C)[C@@H](C)Cc1ccccc1,outcome,[1],inactive
same,"activity change, negative = inhibition",[3]; at 17.2 µM (top of the series),-14.3% (inactive)
same,"activity change, negative = inhibition",[3]; at 38 µM (top of the series),-2.85% (inactive)
same,outcome,[10],inactive
same,Potency,[4],> 46 µM (inactive) and > 20.6 µM (inactive)
same,Potency,[5],> 46 µM (inactive) and > 20.6 µM (inactive)
same,outcome,[6],inactive
same,Potency,[7],inactive
same,"activity change, negative = inhibition",[8],-2.3% (inactive)
same,max response,[8]; [14],2.02%
same,max response,[8]; [15],-0.249%
same,Potency,[12],inactive
same,Potency,[11],inactive
same,"activity, negative = inhibition","[13]; at 28.7 µM (top of the series), parasite line A",-9.65% (inactive)
same,"activity, negative = inhibition","[13]; at 28.7 µM (top of the series), parasite line B",13.3% (inactive)
same,Potency,C2A,inactive
same,Potency,CP217,inactive
same,Potency,CP252,inactive
same,Potency,CP256,inactive
same,Potency,CP262,inactive
C=C1[C@@H]2C[C@@]3([C@H]1O)[C@H]1C[C@@H]4[C@@]5(C)CC[C@H](O)[C@]4([C@H]1N(CC)C5)[C@H]3C[C@H]2O,outcome,[1],inactive
same,Potency,[2],inactive
same,"activity change, negative = inhibition",[3]; at 17.2 µM (top of the series),-13% (inactive)
same,Potency,[4],> 20.6 µM (inactive)
same,Potency,[5],> 20.6 µM (inactive)
same,outcome,[6],inactive
same,Potency,[7],inactive
same,"activity change, negative = inhibition",[8],-1.27% (inactive)
same,max response,[8]; [14],-11.5%
same,max response,[8]; [15],-13.2%

# Source: PubChem BioAssay (NCATS)
